Laboratory results: PubChem BioAssay (NCATS)
Inconclusive results are not listed. Unmarked numbers belong to inactive results. The call rests on the fitted dose curve; in most records, active means well fitted cell-killing curve with a large enough effect; inconclusive means small, poorly fitted or top-dose-only effect, or effect the other way; inactive means no such curve, though single readings can be large or run the other way.

Experiment: qHTS assay to identify small molecule inhibitors of chordoma cells - UCH-1 (AID 1259355); further: nearly all actives have a fitted effect of over 55% in size
Conditions: UCH-1 chordoma viability, CellTiter-Glo, 48 h, combination, with auranofin plus four topoisomerase inhibitors; series mostly up to 46.1 µM; activity, negative = inhibition: at the top concentration
From the text: NIH Chemical Genomics Center [NCGC]
Chordoma is a rare and slow growing tumor that can occur anywhere along the spine, from the base of the skull to the tailbone. Current treatment options for chordoma is surgery and radiation therapy for those who are not candidates for surgery. But chordomas tend to return in the same location or surrounding areas of the original tumor after surgery and/or radiation. Chemotherapy can slow down the progression of the tumor. As chordoma is slow growing, the general cytotoxic agents that kill fast growing cells are ineffective, and some patients have been reported to respond to molecularly targeted drugs.
NCATS Pharmaceutical Collection (NPC) containing approximately 3000 clinically approved and investigational drugs were used to screen at 15 concentrations in a chordoma cell lines, UCH-1, to identify small molecule compounds that can inhibit chordoma cell growth.
NCGC Assay Protocol Summary:
Human chordoma cell line UCH-1 was dispensed at 800 per well in 4uL of culture medium into white solid bottom 1536-well plates (Corning Life Sciences, Corning, NY) using a Multidrop Combi (Thermo Scientific, Waltham, MA) dispenser. The assay plates were incubated at 37 C and 5% CO2 for an overnight, and then 23nL of compounds dissolved in DMSO and positive control were transferred using a Pintool station (Wako, San Diego, CA). Compound treatment was followed by the addition of 1uL of the combination compounds (1uM Auranofin, 500nM each of Camptothecin, Doxorubicin, Rubitecan, and Topotecan) and assay medium to each well of the assay plates using Flying Reagent Dispenser (FRD, Aurora Discovery, San Diego, CA). The assay plates were incubated at 37 C and 5% CO2 for 48hr. Then 5uL of CellTiter-Glo reagent (Promega Corporation, Madison, WI) was added to each well of the assay plates using FRD. After 30min incubation at room temperature, the luminescence signal was quantified using a ViewLux plate reader (PerkinElmer, Shelton, CT).
On the % scale 0 is the no-effect control and ±100 the full control effect.

Point of comparison: `N#CC(c1ccc(Cl)cc1)c1c(Cl)cc(-n2ncc(=O)[nH]c2=O)cc1Cl` (stereo not drawn), “activity, negative = inhibition” value -7.6%. Against it:
- N#Cc1c(N(CC(=O)O)CC(=O)O)sc(C(=O)O)c1CC(=O)O — higher, -2.55%
- CC[C@H](C)C(=O)O[C@H]1C[C@H](O)C=C2C=C[C@H](C)[C@H](CC[C@@H](O)C[C@@H](O)CC(=O)O)[C@H]21 — lower, -31.9%
- COc1ccnc(CS(=O)c2nc3ccc(OC(F)F)cc3[nH]2)c1OC (stereo not drawn) — lower, -23.8%
- Cc1cc2nc3c(=O)[nH]c(=O)nc-3n(CC(O)C(O)C(O)CO)c2cc1C (stereo not drawn) — lower, -19.4%
- O=C(O)c1nc(=O)[nH]c(=O)[nH]1 — higher, -0.891%
- CC(C)CN(C[C@@H](O)[C@H](Cc1ccccc1)NC(=O)O[C@H]1CO[C@H]2OCC[C@H]21)S(=O)(=O)c1ccc(N)cc1 — lower, -12.9%
- CN1CC(=O)N2C(Cc3c([nH]c4ccccc34)[C@H]2c2ccc3c(c2)OCO3)C1=O (stereo partly drawn) — higher, -7.15%
- CS(=O)(=O)c1ccc(C2=C(c3ccccc3)C(=O)OC2)cc1 — higher, -3.5%
- CN1CCN2c3ncccc3Cc3ccccc3C2C1 (stereo not drawn) — lower, -16.2%
- COc1cc2c(cc1OC)CC(=O)N(CCCN(C)C[C@H]1Cc3cc(OC)c(OC)cc31)CC2 — higher, -1.49%
- COc1c(C)c2c(c(O)c1CC=C(C)CCC(=O)OCCN1CCOCC1)C(=O)OC2 — lower, -10.8%

With `NS(=O)(=O)c1cc(Cl)c(Cl)c(S(N)(=O)=O)c1` the “activity, negative = inhibition” value was -29.5% [at 20.6 µM].
